Here are results for 167 sequences from publication PMC4242493, “Sequence specificity incompletely defines the genome-wide occupancy of Myc”.

Whole data set: some 33,000 sequences, median “normalized occupancy” near 0.075, cut for the highest 2% near 0.095. Many of the other results were omitted from the sample, so the highest values are more common in it than they were.

Chain of MaxL homodimer (P61244 whole entry): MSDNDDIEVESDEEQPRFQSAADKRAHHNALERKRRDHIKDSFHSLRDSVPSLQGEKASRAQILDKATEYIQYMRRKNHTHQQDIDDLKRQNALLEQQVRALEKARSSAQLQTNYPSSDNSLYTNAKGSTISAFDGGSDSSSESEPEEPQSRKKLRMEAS

This test concerns the target MaxL homodimer (Homo sapiens, UniProt P61244 1-160). In words: universal protein-binding microarray (PBM); PBS-based mixture, 10 nM His-tagged protein dimer, 2% milk, 200 ng/uL BSA, 50 ng/uL salmon testes DNA, 0.02% TX-100; detection with Alexa 488 anti-His antibody;; high values mean tight binding. Conditions: protein: recombinant; tags: C-terminal His-tag (pET21a); chain copies: 2; dsDNA, one strand shown. The essentials:
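Agilent 4 x 44 K arrays carrying the 'all 10-mer' universal design were incubated with His-tagged protein dimer at 10 nM. Protein that bound was tagged using fluorophore-conjugated anti-His antibody at 10 ng/μL, and a GenePix 4400A scanned the arrays to give an intensity for every 8-mer. Each binding occupancy value expresses an intensity relative to the top-ranked intensity.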
On to CGCGTGAG, for which the binding signal was determined as 0.109 normalized occupancy.

In the case of AGTGCACA, the binding signal came out at 0.0838 normalized occupancy. For ACACGCCC, the binding signal was found to be 0.0863 normalized occupancy. The value for CAGTACTA was 0.0775 normalized occupancy.

In the case of AACATGAC, the binding signal was 0.0831 normalized occupancy.

In the case of GCTTACCA, the binding signal was 0.0723 normalized occupancy. In the case of CATGGGAC, the binding signal was 0.0894 normalized occupancy. As for ATCGTCGA, the binding signal amounted to 0.0747 normalized occupancy. Turning to AACCACGT, the binding signal was found to be 0.123 normalized occupancy.

For the sequence GGTCCCGA, the binding signal was 0.0733 normalized occupancy. GGGCTGTA: the binding signal is 0.0762 normalized occupancy. As to AACATGCA, the binding signal was 0.0927 normalized occupancy. As for ACGTGGGC, the binding signal was found to be 0.1 normalized occupancy. On to ACATGAGT, for which the binding signal was found to be 0.09 normalized occupancy. The value for CTTTCCAA was 0.0733 normalized occupancy. As to CCATGCCA, the binding signal stood at 0.0875 normalized occupancy. In the case of ACGTGGAG, the binding signal amounted to 0.0976 normalized occupancy. In the case of ACGCGTGA, the binding signal amounted to 0.114 normalized occupancy.

Regarding AGACATGA, the binding signal is 0.0878 normalized occupancy. As to TCATTGCA, the binding signal was found to be 0.0829 normalized occupancy. As for ATGCGCGA, the binding signal amounted to 0.0781 normalized occupancy. In the case of GTGTGGTA, the binding signal is 0.0868 normalized occupancy. The result for GAAAGCGC reads 0.0724 normalized occupancy; that for CACTTTGA, 0.0776 normalized occupancy; that for CCGTGCGC, 0.0813 normalized occupancy. As to ATATCTCC, the binding signal turned out to be 0.0807 normalized occupancy. For GGTGGGAC, the binding signal is 0.0719 normalized occupancy. Regarding CACGTGAG, the binding signal was 0.245 normalized occupancy. On to ACGTGAGG, for which the binding signal came out at 0.0969 normalized occupancy. As for CCGACGAC, the binding signal amounted to 0.0752 normalized occupancy. The result for CCAGTTGC reads 0.0718 normalized occupancy; that for AAGTGTGG, 0.0819 normalized occupancy; that for GCGTACAA, 0.0756 normalized occupancy.

For AGCACGTA, the binding signal worked out at 0.0853 normalized occupancy. As to CACCCGTA, the binding signal came to 0.0782 normalized occupancy. Consider AGAGTTAA, for which the binding signal worked out at 0.0737 normalized occupancy. TCATGCCA: the binding signal is 0.0861 normalized occupancy. The result for AGAACGTG reads 0.1 normalized occupancy; that for AATCATCC, 0.083 normalized occupancy; that for CTCATGCA, 0.0963 normalized occupancy. The result for GGTAACCA reads 0.0775 normalized occupancy. Turning to CACGAGGG, the binding signal is 0.134 normalized occupancy. The value for ACGTGTAA was 0.1 normalized occupancy; that for GAAGCATC was 0.076 normalized occupancy.

For ACGCGCCC, the binding signal amounted to 0.0753 normalized occupancy. As for GTGGGGCA, the binding signal is 0.0781 normalized occupancy. In the case of AATGAGGC, the binding signal stood at 0.0776 normalized occupancy. With GGCGTGTA, the binding signal is 0.0895 normalized occupancy. Take CTGTGCAC: the binding signal came out at 0.0869 normalized occupancy. The result for GATTCACC reads 0.0757 normalized occupancy; that for AAGCGTCA, 0.0737 normalized occupancy; that for GACGCGGC, 0.0758 normalized occupancy. For the sequence ACGCGTAG, the binding signal was determined as 0.0796 normalized occupancy. With CGCATGAG, the binding signal stood at 0.0969 normalized occupancy.

For GTGCGTGA, the binding signal is 0.0887 normalized occupancy. Turning to AACCACGG, the binding signal turned out to be 0.0843 normalized occupancy.

Turning to GATATTCC, the binding signal was 0.0765 normalized occupancy. With AGCTGAAA, the binding signal was found to be 0.0723 normalized occupancy.

For the sequence CAGGCATG, the binding signal is 0.0964 normalized occupancy. The result for AAACACGG reads 0.0741 normalized occupancy.

Take ATCGCAAT: the binding signal came out at 0.0728 normalized occupancy. Consider ATGTGCGA, for which the binding signal came to 0.0863 normalized occupancy. In the case of CAGTGATG, the binding signal is 0.0746 normalized occupancy.

With AGGTGATA, the binding signal is 0.0839 normalized occupancy. As to GGAATAAA, the binding signal was determined as 0.0741 normalized occupancy. The result for ACGCATGG reads 0.136 normalized occupancy. In the case of GGTGTTCA, the binding signal turned out to be 0.0754 normalized occupancy.

As to ATGTGTCG, the binding signal came out at 0.0903 normalized occupancy. On to ACACACGA, for which the binding signal is 0.0911 normalized occupancy. TAGTTAAA: the binding signal was determined as 0.0739 normalized occupancy. The result for ATGTGTCC reads 0.0851 normalized occupancy; that for ACACCACC, 0.086 normalized occupancy; that for CATGGTAA, 0.0939 normalized occupancy.

Take AGCGTTAC: the binding signal was 0.0823 normalized occupancy. Consider CTATTTTC, for which the binding signal was 0.0775 normalized occupancy.

With GAACATTA, the binding signal came out at 0.0812 normalized occupancy.

Take CATGGTCA: the binding signal is 0.0991 normalized occupancy. The result for CAGCATGG reads 0.13 normalized occupancy. Turning to CATGCCCC, the binding signal amounted to 0.0965 normalized occupancy. CCGATAAA: the binding signal is 0.0723 normalized occupancy. With TAACGTGA, the binding signal came out at 0.0935 normalized occupancy. The value for CCCCATGA was 0.0895 normalized occupancy.

Take CACGAATG: the binding signal was 0.0777 normalized occupancy.

As for CCGTTTGA, the binding signal stood at 0.0729 normalized occupancy. The result for CTTATGGC reads 0.0778 normalized occupancy. On to GATGGACA, for which the binding signal came to 0.0742 normalized occupancy.

With CATGCCCG, the binding signal is 0.0842 normalized occupancy. The value for AATGCGCA was 0.0804 normalized occupancy; that for ATACGTGA was 0.081 normalized occupancy.

As for GATATAAA, the binding signal came to 0.0756 normalized occupancy. The result for ACATGAAT reads 0.0965 normalized occupancy; that for ATCCACGA, 0.0905 normalized occupancy; that for ACATGGAC, 0.0847 normalized occupancy.

On to ACTTTGTC, for which the binding signal stood at 0.0738 normalized occupancy. With ATTCACCG, the binding signal came out at 0.0732 normalized occupancy. The result for ATACAAGG reads 0.0755 normalized occupancy; that for ACCTCGTA, 0.0827 normalized occupancy. As for ACACGAGA, the binding signal is 0.0977 normalized occupancy.

Regarding CCCGTGCA, the binding signal was found to be 0.0874 normalized occupancy. ACATGCCA: the binding signal was found to be 0.0967 normalized occupancy.

With GGGTGGGA, the binding signal is 0.085 normalized occupancy.

For AGTGTGCA, the binding signal is 0.0821 normalized occupancy. For the sequence ATAATGTG, the binding signal turned out to be 0.095 normalized occupancy.

Take ATGCGTAG: the binding signal was found to be 0.0832 normalized occupancy. With GGGTTCTA, the binding signal came to 0.0754 normalized occupancy. The result for AGTGGTCA reads 0.0751 normalized occupancy; that for GACGACGA, 0.0747 normalized occupancy; that for ACGTGTAG, 0.103 normalized occupancy. On to ACGTGCGC, for which the binding signal was found to be 0.113 normalized occupancy.

Consider CGCATGGC, for which the binding signal stood at 0.127 normalized occupancy. CACCCATG: the binding signal worked out at 0.1 normalized occupancy.

Turning to CATCTGTC, the binding signal was found to be 0.0856 normalized occupancy.

For the sequence ACCGTGGG, the binding signal amounted to 0.0732 normalized occupancy. For CCGTGCAA, the binding signal is 0.078 normalized occupancy. Turning to CGCACCAA, the binding signal is 0.0722 normalized occupancy. In the case of CCACGGGA, the binding signal stood at 0.0794 normalized occupancy. In the case of CCTCGTGA, the binding signal worked out at 0.125 normalized occupancy.

For the sequence AGCACGCA, the binding signal turned out to be 0.0909 normalized occupancy.

With ACAGGCAT, the binding signal was found to be 0.0804 normalized occupancy. As to CTAAGAAA, the binding signal was determined as 0.0728 normalized occupancy. On to AACGTGGC, for which the binding signal turned out to be 0.107 normalized occupancy. The value for ATAGTCTG was 0.0754 normalized occupancy.

In the case of ATGACAGC, the binding signal was 0.0803 normalized occupancy. The result for AGCTCCAT reads 0.0804 normalized occupancy; that for CGACGCGA, 0.0735 normalized occupancy. For the sequence AGTTGCAT, the binding signal is 0.0779 normalized occupancy. The value for GTTAGAAA was 0.0757 normalized occupancy; that for ACACGCTG was 0.108 normalized occupancy; that for CTCGTGTC was 0.0959 normalized occupancy.

In the case of ACTGCACT, the binding signal is 0.0733 normalized occupancy. Take ATTCGAGG: the binding signal was 0.0723 normalized occupancy. GACGTTAC: the binding signal was 0.0746 normalized occupancy. With AGTCCCCC, the binding signal worked out at 0.0801 normalized occupancy. As to AAGTGGAA, the binding signal amounted to 0.072 normalized occupancy. The result for ATTATGTA reads 0.0828 normalized occupancy. On to AGACCCTC, for which the binding signal was 0.0752 normalized occupancy.

As to ATTAAGGA, the binding signal came to 0.0744 normalized occupancy. The result for GGAATCCC reads 0.0772 normalized occupancy; that for AGGTGATC, 0.0832 normalized occupancy. With AGGACCAT, the binding signal was determined as 0.0823 normalized occupancy. Regarding ATTTTCTA, the binding signal was found to be 0.0856 normalized occupancy. For AAGTGGTG, the binding signal was 0.0758 normalized occupancy. On to AAGCAACG, for which the binding signal was determined as 0.0753 normalized occupancy. Consider GCGTTCAC, for which the binding signal was determined as 0.0758 normalized occupancy. On to AGGCATTG, for which the binding signal was 0.0775 normalized occupancy. With ATGATGGC, the binding signal came to 0.0855 normalized occupancy. The result for GAAGTGAC reads 0.0733 normalized occupancy.

Regarding CCGTCATC, the binding signal came out at 0.0727 normalized occupancy. On to ATATATGC, for which the binding signal is 0.0867 normalized occupancy. Consider TAACATGA, for which the binding signal was 0.0906 normalized occupancy.

Turning to ACTCACAT, the binding signal stood at 0.0886 normalized occupancy. Turning to ATACCTGC, the binding signal was 0.0811 normalized occupancy. The value for CCCTCGAA was 0.0795 normalized occupancy; that for CATGAGAG was 0.0941 normalized occupancy; that for CCACGGGC was 0.076 normalized occupancy.

On to CGCACGAA, for which the binding signal came out at 0.0816 normalized occupancy. Take ATTCTATG: the binding signal was 0.0827 normalized occupancy. On to CATGTGGA, for which the binding signal came to 0.157 normalized occupancy.

CAAACGTC: the binding signal is 0.0739 normalized occupancy. With GGTCTTGA, the binding signal was 0.0779 normalized occupancy. AGGTGTCG: the binding signal was found to be 0.0793 normalized occupancy. In the case of GTTACTTA, the binding signal came to 0.0751 normalized occupancy. With TACGCGTA, the binding signal worked out at 0.0797 normalized occupancy.

Regarding ACATGTCG, the binding signal was found to be 0.1 normalized occupancy.

In the case of CAAAATGG, the binding signal is 0.0769 normalized occupancy. As for ACCGCATG, the binding signal amounted to 0.146 normalized occupancy. Take CGCGTCGA: the binding signal turned out to be 0.0756 normalized occupancy.
